How the values were obtained:
Experiment in all cases: DAPPL (digital affinity profiling via proximity ligation, sequencing); 10 mM Tris-HCl pH 7.5, 50 mM NaCl, 1 mM DTT, 4% glycerol, room temperature, 30 min; GST-TFs on glutathione beads, 16-mer random dsDNA library, 0.1% formaldehyde crosslink after washing; high values mean tight binding
FEV = target: T1, FEV (Homo sapiens, UniProt Q99581 1-238); settings: protein: recombinant; tags: N-terminal GST; dsDNA, one strand shown
T1 sequence: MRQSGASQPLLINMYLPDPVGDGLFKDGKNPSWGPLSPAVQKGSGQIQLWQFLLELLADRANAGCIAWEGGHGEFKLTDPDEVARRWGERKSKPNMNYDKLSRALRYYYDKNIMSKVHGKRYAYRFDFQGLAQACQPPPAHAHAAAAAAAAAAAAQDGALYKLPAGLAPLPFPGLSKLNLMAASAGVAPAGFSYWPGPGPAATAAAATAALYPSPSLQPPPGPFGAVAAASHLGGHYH
Procedure, shortened: (§1)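 Pools of DNA-barcoded human transcription factors, expressed in yeast as GST fusions on glutathione beads and combined with a tag-only sample, were incubated with 200 nmole of a 16-mer random double-stranded DNA library. Incubation took 30 min at room temperature in Tris/NaCl/DTT/glycerol buffer and was followed by washing, 0.1% formaldehyde crosslinking, proximity ligation (BsaI/T4 ligase, 1 h, 37 °C), PCR amplification and sequencing on an Illumina NextSeq500. Binding signal is the ratio of a hexamer's read frequency for a factor to its frequency for the tag-only sample.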

ETV5 = ETV5 (Homo sapiens, UniProt P41161 1-510); settings: protein: recombinant; tags: N-terminal GST; dsDNA, one strand shown
Procedure, shortened: as §1

HSF1 = HSF1 (Homo sapiens, UniProt Q00613 1-529); settings: protein: recombinant; tags: N-terminal GST; chain copies: 3; dsDNA, one strand shown
Procedure, shortened: as §1

SPIC = target: T2, SPIC (Homo sapiens, UniProt Q8N5J4 1-248); settings: protein: recombinant; tags: N-terminal GST; dsDNA, one strand shown
T2 sequence: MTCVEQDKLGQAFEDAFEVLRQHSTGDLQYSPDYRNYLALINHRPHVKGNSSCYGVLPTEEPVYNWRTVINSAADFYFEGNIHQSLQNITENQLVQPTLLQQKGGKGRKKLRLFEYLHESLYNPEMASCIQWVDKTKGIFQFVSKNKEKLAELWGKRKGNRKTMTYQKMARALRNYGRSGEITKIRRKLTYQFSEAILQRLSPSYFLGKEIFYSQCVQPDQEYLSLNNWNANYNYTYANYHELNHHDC
Procedure, shortened: as §1

ELF4 = ELF4 (Homo sapiens, UniProt Q99607 1-663); settings: protein: recombinant; tags: N-terminal GST; dsDNA, one strand shown
Procedure, shortened: as §1

ELK4 = target: T3, ELK4 (Homo sapiens, UniProt P28324-2 1-405); settings: protein: recombinant; tags: N-terminal GST; dsDNA, one strand shown
T3 sequence: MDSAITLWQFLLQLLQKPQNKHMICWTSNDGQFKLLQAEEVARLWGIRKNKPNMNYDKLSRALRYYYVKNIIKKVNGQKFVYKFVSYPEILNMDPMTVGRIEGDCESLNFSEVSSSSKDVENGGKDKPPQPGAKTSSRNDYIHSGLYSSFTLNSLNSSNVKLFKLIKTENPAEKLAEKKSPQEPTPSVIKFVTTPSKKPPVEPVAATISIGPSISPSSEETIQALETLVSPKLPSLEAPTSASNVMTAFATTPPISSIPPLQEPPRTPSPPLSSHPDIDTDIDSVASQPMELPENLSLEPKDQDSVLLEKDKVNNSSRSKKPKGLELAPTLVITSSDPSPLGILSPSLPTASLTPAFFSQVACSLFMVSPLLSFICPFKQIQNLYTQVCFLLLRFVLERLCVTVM
Procedure, shortened: as §1

ETV2 = target: T4, ETV2 (Homo sapiens, UniProt O00321 1-342); settings: protein: recombinant; tags: N-terminal GST; dsDNA, one strand shown
T4 sequence: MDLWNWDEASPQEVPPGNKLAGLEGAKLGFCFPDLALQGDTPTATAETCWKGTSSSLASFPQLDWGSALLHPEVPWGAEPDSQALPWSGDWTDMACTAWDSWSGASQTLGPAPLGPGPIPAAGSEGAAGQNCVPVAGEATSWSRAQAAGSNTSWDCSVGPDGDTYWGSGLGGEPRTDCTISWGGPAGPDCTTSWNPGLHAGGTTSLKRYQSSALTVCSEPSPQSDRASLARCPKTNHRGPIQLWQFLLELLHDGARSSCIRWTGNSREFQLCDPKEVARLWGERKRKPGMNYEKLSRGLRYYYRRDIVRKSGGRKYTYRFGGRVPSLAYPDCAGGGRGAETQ
Procedure, shortened: as §1

ELF3 = target: T5, ELF3 (Homo sapiens, UniProt P78545 1-371); settings: protein: recombinant; tags: N-terminal GST; dsDNA, one strand shown
T5 sequence: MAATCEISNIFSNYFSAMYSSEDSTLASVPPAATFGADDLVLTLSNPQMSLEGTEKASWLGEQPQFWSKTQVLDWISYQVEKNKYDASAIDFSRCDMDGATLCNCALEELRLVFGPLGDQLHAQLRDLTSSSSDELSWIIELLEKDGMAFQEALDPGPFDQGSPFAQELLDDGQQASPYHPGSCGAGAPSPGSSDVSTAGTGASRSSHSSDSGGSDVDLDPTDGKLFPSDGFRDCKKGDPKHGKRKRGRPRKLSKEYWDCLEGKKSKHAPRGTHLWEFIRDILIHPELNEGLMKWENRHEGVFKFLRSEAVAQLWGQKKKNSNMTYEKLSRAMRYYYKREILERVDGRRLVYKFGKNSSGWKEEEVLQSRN
Procedure, shortened: as §1

CRX = CRX (Homo sapiens, UniProt O43186 1-299); settings: protein: recombinant; tags: N-terminal GST; dsDNA, one strand shown
Procedure, shortened: as §1

ETV1 = ETV1 (Homo sapiens, UniProt P50549 1-477); settings: protein: recombinant; tags: N-terminal GST; dsDNA, one strand shown
Procedure, shortened: as §1

Chain of ETV1 (P50549 whole entry): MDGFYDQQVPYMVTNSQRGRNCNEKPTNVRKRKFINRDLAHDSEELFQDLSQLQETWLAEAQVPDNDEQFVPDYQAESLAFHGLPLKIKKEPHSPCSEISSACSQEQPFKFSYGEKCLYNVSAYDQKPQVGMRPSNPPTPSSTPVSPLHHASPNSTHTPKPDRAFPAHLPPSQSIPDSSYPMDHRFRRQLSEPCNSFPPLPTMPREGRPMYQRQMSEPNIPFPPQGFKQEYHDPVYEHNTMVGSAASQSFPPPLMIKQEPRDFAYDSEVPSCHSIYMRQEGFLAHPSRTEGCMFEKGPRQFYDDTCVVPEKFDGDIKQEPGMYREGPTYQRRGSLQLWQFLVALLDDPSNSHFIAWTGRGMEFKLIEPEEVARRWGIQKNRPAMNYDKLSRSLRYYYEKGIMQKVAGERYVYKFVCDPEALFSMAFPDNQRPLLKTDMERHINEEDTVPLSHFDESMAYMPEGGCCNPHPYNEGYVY
Chain of HSF1 (Q00613 whole entry): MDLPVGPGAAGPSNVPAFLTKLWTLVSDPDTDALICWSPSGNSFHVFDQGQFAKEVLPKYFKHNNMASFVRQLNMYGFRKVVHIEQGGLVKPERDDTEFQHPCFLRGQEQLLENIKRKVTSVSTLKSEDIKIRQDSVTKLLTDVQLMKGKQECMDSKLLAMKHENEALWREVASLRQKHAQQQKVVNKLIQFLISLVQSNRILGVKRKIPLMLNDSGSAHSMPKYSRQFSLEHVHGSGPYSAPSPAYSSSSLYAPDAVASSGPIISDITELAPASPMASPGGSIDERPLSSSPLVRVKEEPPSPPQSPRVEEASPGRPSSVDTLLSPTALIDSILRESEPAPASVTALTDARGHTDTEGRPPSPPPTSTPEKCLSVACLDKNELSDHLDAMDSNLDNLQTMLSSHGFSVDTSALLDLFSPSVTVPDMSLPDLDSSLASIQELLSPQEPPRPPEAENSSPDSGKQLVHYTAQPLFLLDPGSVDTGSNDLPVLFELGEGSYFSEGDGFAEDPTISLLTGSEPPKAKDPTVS
Chain of ELF4 (Q99607 whole entry): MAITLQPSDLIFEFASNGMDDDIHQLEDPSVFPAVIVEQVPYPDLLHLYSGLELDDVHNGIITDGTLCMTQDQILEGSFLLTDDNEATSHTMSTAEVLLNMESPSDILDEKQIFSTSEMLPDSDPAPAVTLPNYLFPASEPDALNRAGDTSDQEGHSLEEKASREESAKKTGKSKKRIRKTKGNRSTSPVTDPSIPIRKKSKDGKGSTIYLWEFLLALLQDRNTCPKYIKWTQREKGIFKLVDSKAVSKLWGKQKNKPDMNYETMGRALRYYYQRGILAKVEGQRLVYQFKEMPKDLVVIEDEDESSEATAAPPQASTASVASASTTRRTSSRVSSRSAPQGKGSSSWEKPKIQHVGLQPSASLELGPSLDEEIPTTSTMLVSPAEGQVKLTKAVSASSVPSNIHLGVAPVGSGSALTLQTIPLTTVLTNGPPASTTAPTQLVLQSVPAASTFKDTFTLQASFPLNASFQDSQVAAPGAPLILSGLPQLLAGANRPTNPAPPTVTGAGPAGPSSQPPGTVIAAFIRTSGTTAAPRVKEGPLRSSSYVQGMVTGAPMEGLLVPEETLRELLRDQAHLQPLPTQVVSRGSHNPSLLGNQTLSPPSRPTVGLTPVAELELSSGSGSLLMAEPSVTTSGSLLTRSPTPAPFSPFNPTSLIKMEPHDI
Chain of ETV5 (P41161 whole entry): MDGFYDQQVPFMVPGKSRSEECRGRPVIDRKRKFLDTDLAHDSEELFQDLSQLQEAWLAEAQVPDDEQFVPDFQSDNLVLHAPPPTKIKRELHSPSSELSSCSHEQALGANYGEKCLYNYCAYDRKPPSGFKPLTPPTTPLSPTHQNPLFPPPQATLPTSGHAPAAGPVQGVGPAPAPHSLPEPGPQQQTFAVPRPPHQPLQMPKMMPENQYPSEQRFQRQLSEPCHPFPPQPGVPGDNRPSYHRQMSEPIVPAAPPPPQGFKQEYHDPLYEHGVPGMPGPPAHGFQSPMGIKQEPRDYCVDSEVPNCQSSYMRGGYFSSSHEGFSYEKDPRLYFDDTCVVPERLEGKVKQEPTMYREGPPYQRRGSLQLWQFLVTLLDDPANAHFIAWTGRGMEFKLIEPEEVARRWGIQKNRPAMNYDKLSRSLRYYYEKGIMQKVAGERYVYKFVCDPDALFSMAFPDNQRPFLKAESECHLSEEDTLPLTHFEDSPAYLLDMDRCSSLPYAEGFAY
Chain of CRX (O43186 whole entry): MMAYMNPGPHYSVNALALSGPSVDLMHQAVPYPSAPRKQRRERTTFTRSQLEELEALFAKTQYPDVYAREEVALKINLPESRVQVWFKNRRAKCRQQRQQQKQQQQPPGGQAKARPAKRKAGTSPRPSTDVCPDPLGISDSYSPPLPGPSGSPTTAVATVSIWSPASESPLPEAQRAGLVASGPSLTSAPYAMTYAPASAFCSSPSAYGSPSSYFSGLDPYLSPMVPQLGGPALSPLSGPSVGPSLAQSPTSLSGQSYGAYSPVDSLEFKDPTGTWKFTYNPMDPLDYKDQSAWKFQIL

With CTTCTA the binding signal (FEV) was 1.4 fold enrichment (6-mer frequency, TF over GST control), the binding signal (ETV5) was 1.46 fold enrichment (6-mer frequency, TF over GST control) and the binding signal (HSF1) was 3.31 fold enrichment (6-mer frequency, TF over GST control). For the same sequence, the binding signal (SPIC) was 1.28 fold enrichment (6-mer frequency, TF over GST control), the binding signal (ELF4) was 1.38 fold enrichment (6-mer frequency, TF over GST control) and the binding signal (ELK4) was 1.53 fold enrichment (6-mer frequency, TF over GST control). For the same sequence, the binding signal (ETV2) was 1.49 fold enrichment (6-mer frequency, TF over GST control), the binding signal (ELF3) was 1.42 fold enrichment (6-mer frequency, TF over GST control) and the binding signal (CRX) was 1.87 fold enrichment (6-mer frequency, TF over GST control). The binding signal (ETV1) was 1.49 fold enrichment (6-mer frequency, TF over GST control).
In the case of CTCCAG, the binding signal (FEV) is reported as 1.13 fold enrichment (6-mer frequency, TF over GST control), the binding signal (ETV5) is reported as 1.17 fold enrichment (6-mer frequency, TF over GST control) and the binding signal (HSF1) is reported as 1.65 fold enrichment (6-mer frequency, TF over GST control). The binding signal (SPIC) was 1.16 fold enrichment (6-mer frequency, TF over GST control), the binding signal (ELF4) was 1.21 fold enrichment (6-mer frequency, TF over GST control) and the binding signal (ELK4) was 1.18 fold enrichment (6-mer frequency, TF over GST control). For the same sequence, the binding signal (ETV2) was 1.33 fold enrichment (6-mer frequency, TF over GST control), the binding signal (ELF3) was 1.02 fold enrichment (6-mer frequency, TF over GST control) and the binding signal (CRX) was 1.1 fold enrichment (6-mer frequency, TF over GST control). For the same sequence, the binding signal (ETV1) was 1.16 fold enrichment (6-mer frequency, TF over GST control).
In the case of TTACGT, the binding signal (FEV) is reported as 1.04 fold enrichment (6-mer frequency, TF over GST control), the binding signal (ETV5) is reported as 1.19 fold enrichment (6-mer frequency, TF over GST control) and the binding signal (HSF1) is reported as 1.21 fold enrichment (6-mer frequency, TF over GST control). The binding signal (SPIC) was 1.07 fold enrichment (6-mer frequency, TF over GST control), the binding signal (ELF4) was 1.11 fold enrichment (6-mer frequency, TF over GST control) and the binding signal (ELK4) was 1.12 fold enrichment (6-mer frequency, TF over GST control). For the same sequence, the binding signal (ETV2) was 1.2 fold enrichment (6-mer frequency, TF over GST control), the binding signal (ELF3) was 1.14 fold enrichment (6-mer frequency, TF over GST control) and the binding signal (CRX) was 1.74 fold enrichment (6-mer frequency, TF over GST control). The binding signal (ETV1) was 1.06 fold enrichment (6-mer frequency, TF over GST control).
For TTCCCT, the binding signal (FEV) was 1.64 fold enrichment (6-mer frequency, TF over GST control), the binding signal (ETV5) was 1.69 fold enrichment (6-mer frequency, TF over GST control) and the binding signal (HSF1) was 1.52 fold enrichment (6-mer frequency, TF over GST control). The binding signal (SPIC) was 1.84 fold enrichment (6-mer frequency, TF over GST control), the binding signal (ELF4) was 1.79 fold enrichment (6-mer frequency, TF over GST control) and the binding signal (ELK4) was 1.65 fold enrichment (6-mer frequency, TF over GST control). The binding signal (ETV2) was 1.62 fold enrichment (6-mer frequency, TF over GST control), the binding signal (ELF3) was 1.57 fold enrichment (6-mer frequency, TF over GST control) and the binding signal (CRX) was 1.31 fold enrichment (6-mer frequency, TF over GST control). The binding signal (ETV1) was 1.68 fold enrichment (6-mer frequency, TF over GST control).
With CATTAC the binding signal (FEV) was 1.12 fold enrichment (6-mer frequency, TF over GST control), the binding signal (ETV5) was 1.13 fold enrichment (6-mer frequency, TF over GST control) and the binding signal (HSF1) was 1.02 fold enrichment (6-mer frequency, TF over GST control). For the same sequence, the binding signal (SPIC) was 1.05 fold enrichment (6-mer frequency, TF over GST control), the binding signal (ELF4) was 1.1 fold enrichment (6-mer frequency, TF over GST control) and the binding signal (ELK4) was 1.17 fold enrichment (6-mer frequency, TF over GST control). For the same sequence, the binding signal (ETV2) was 1.22 fold enrichment (6-mer frequency, TF over GST control), the binding signal (ELF3) was 1.08 fold enrichment (6-mer frequency, TF over GST control) and the binding signal (CRX) was 1.18 fold enrichment (6-mer frequency, TF over GST control). For the same sequence, the binding signal (ETV1) was 1.18 fold enrichment (6-mer frequency, TF over GST control).
With CCCTAA the binding signal (FEV) was 1.18 fold enrichment (6-mer frequency, TF over GST control), the binding signal (ETV5) was 1.28 fold enrichment (6-mer frequency, TF over GST control) and the binding signal (HSF1) was 1.29 fold enrichment (6-mer frequency, TF over GST control). For the same sequence, the binding signal (SPIC) was 1.24 fold enrichment (6-mer frequency, TF over GST control), the binding signal (ELF4) was 1.28 fold enrichment (6-mer frequency, TF over GST control) and the binding signal (ELK4) was 1.28 fold enrichment (6-mer frequency, TF over GST control). The binding signal (ETV2) was 1.23 fold enrichment (6-mer frequency, TF over GST control), the binding signal (ELF3) was 1.25 fold enrichment (6-mer frequency, TF over GST control) and the binding signal (CRX) was 1.71 fold enrichment (6-mer frequency, TF over GST control). For the same sequence, the binding signal (ETV1) was 1.23 fold enrichment (6-mer frequency, TF over GST control).
AATAGA was tested, and the binding signal (FEV) was 1.07 fold enrichment (6-mer frequency, TF over GST control), the binding signal (ETV5) was 1.07 fold enrichment (6-mer frequency, TF over GST control) and the binding signal (HSF1) was 1.34 fold enrichment (6-mer frequency, TF over GST control). For the same sequence, the binding signal (SPIC) was 1.02 fold enrichment (6-mer frequency, TF over GST control), the binding signal (ELF4) was 1.07 fold enrichment (6-mer frequency, TF over GST control) and the binding signal (ELK4) was 1.1 fold enrichment (6-mer frequency, TF over GST control). The binding signal (ETV2) was 1.13 fold enrichment (6-mer frequency, TF over GST control), the binding signal (ELF3) was 1.07 fold enrichment (6-mer frequency, TF over GST control) and the binding signal (CRX) was 1.15 fold enrichment (6-mer frequency, TF over GST control). The binding signal (ETV1) was 1.07 fold enrichment (6-mer frequency, TF over GST control).
For GATATT, the binding signal (FEV) was 1.04 fold enrichment (6-mer frequency, TF over GST control), the binding signal (ETV5) was 1.14 fold enrichment (6-mer frequency, TF over GST control) and the binding signal (HSF1) was 1.18 fold enrichment (6-mer frequency, TF over GST control). The binding signal (SPIC) was 1.12 fold enrichment (6-mer frequency, TF over GST control), the binding signal (ELF4) was 1.12 fold enrichment (6-mer frequency, TF over GST control) and the binding signal (ELK4) was 1.15 fold enrichment (6-mer frequency, TF over GST control). For the same sequence, the binding signal (ETV2) was 1.24 fold enrichment (6-mer frequency, TF over GST control), the binding signal (ELF3) was 1.07 fold enrichment (6-mer frequency, TF over GST control) and the binding signal (CRX) was 1.31 fold enrichment (6-mer frequency, TF over GST control). For the same sequence, the binding signal (ETV1) was 1.1 fold enrichment (6-mer frequency, TF over GST control).
